Assay outcomes from PubChem BioAssay.
tim10-1 inh = growth inhibitors of tim10-1 mutant yeast; S. cerevisiae tim10-1 ts strain growth, BacTiter-Glo, 24 h; inhibition, % at 20 µM; 330,000 compounds, 2.2% hits; AID 463190;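 active means inhibition of at least 40%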;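 further: mutant grown at 25 °C; 0% = DMSO wells with yeast and 100% = wells holding no yeast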
NLRP3 yeast inh = blocks the NALP3 inflammasome reconstituted in yeast; inhibition, % at 10 µM; 330,000 compounds, 0.39% hits; Yeast reconstituted NLRP3/ASC/caspase-1, beta-gal luminescence, 24 h;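 active means inhibition of 50% or more; inactive means inhibition below 50%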;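 further: plate controls were induced DMSO wells for no effect and uninduced yeast grown without galactose for full effect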
tim23-1 inh = inhibits growth of tim23-1 mutant yeast. S. cerevisiae tim23-1 growth, BacTiter-Glo luminescence, 24 h. inhibition, % at 20 µM. 330,000 compounds, 1.3% hits;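 active means growth inhibition of the mutant yeast at or above 50%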;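 further: temperature-sensitive mutant grown at 25 °C; plate controls were DMSO-treated mutant yeast for no effect and medium wells lacking yeast for full effect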
TIM10 inh = growth inhibitors of TIM10 yeast strain; S. cerevisiae TIM10 strain growth, BacTiter-Glo luminescence, 24 h; inhibition, % at 10 µM; 330,000 compounds, 1.4% hits;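 active means inhibition of 40% or more at the single tested concentration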;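 further: wild-type TIM10 isogenic control strain grown at permissive 25 °C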
PfHsp90 set2 = inhibits growth of yeast expressing Plasmodium falciparum Hsp90; 310,000 compounds, 0.32% hits; S. cerevisiae expressing PfHsp90, BacTiter-Glo ATP, 48 h; yeast lacking PDR1 and PDR3 efflux regulators; inhibition, % at 9.4 µM; AID 504621;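 active means every replicate shows inhibition above about 80%, whatever the replicate mean, limit read from the data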;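 further: 0% = DMSO neutral controls and 100% = 20 µM radicicol positive controls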
NALP3 confirm = NALP3 inhibition confirmation in yeast; shares compounds with NLRP3 yeast inh; yeast expressing human NALP3, luminescence; inhibition, % at 10 µM; 1,300 compounds, 81% hits; in the data active means inhibition above about 48%
Casp1 ASC ctr = caspase-1-ASC yeast counter-screen hit. 1,000 compounds, 66% hits. inhibition, % at 10 µM. shares compounds with NLRP3 yeast inh. yeast expressing Caspase-1-ASC, luminescence counter screen
NALP3 yeast rt = confirmation retest of NALP3 inhibitors in yeast; 1,000 compounds, 53% hits; yeast expressing human NALP3, luminescence read-out; shares compounds with NLRP3 yeast inh; inhibition, % at 10 µM; AID 488794
tim10-1 conf = tim10-1 yeast growth inhibition, confirmed; shares compounds with tim10-1 inh; S. cerevisiae tim10-1 ts strain growth, BacTiter-Glo, 24 h; inhibition, % at 20 µM; 7,400 compounds, 56% hits;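 active means inhibition of yeast growth at or above a set limit in either of two repeat tests at 20 µM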;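 further: tim10-1 mutant grown at permissive 25 °C to find synthetic lethal compounds; 0% = DMSO yeast wells and 100% = medium wells without yeast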
tim10 confirm = TIM10 yeast growth inhibition, confirmed. inhibition, % at 10 µM. shares compounds with TIM10 inh. S. cerevisiae tim10 strain growth, BacTiter-Glo luminescence, 24 h. 4,600 compounds, 63% hits. AID 463215;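 active means inhibition of yeast growth at or above a set limit in either of two replicates at 10 µM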;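 further: this counterscreen used the strain with wild-type TIM10; 0% = yeast with DMSO and 100% = medium wells lacking yeast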
tim23-1 confirm = tim23-1 yeast growth inhibition, confirmed; shares compounds with tim23-1 inh; S. cerevisiae tim23-1 growth, BacTiter-Glo luminescence, 24 h; inhibition, % at 20 µM; 4,400 compounds, 83% hits; AID 463218;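 active means inhibition above about 39% in either of two replicate wells at 20 µM, limit read from the data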;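 further: temperature-sensitive tim23-1 mutant grown at 25 °C; 0% = DMSO wells with yeast and 100% = medium wells without yeast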
Active calls of the source: *; · = not tested or not shown. Sampled rows, rich in hits. Any-hit rate of the full collection: about 3.7%. Unless noted, no stated cut-off is given here; in the data, active means inhibition above about 50%; inactive means the rest.

SMILES	tim10-1 inh	NLRP3 yeast inh	tim23-1 inh	TIM10 inh	PfHsp90 set2	NALP3 confirm	Casp1 ASC ctr	NALP3 yeast rt	tim23-1 confirm	others
CCCOc1ncnc2c1[nH]c1ccccc12	2	74*	34	48*	32	88*	81*	76*	·	tim10 confirm=31*
O=c1cnn(-c2ccccc2)c(-c2ccccc2)c1	54*	56*	65*	76*	-28	79*	59*	56*	70*	tim10-1 conf=62*;tim10 confirm=64*
CCOC(=O)c1c(C)[nH]c(C)c1S(=O)(=O)NCCN1CCN(c2cc(Cl)ccc2C)CC1	35	17	33	25	35	·	·	·	·
O=C(Nc1nccs1)c1ccc(Cl)s1	25	51*	70*	30	13	70*	60*	50	57*
CCCCn1c(-c2csc3c2CCCC3)n[nH]c1=S	20	54*	34	43*	·	66*	65*	55*	·	tim10 confirm=24
Cc1ccc(S(=O)(=O)N/N=C\C=C\c2ccccc2)cc1	13	3	25	9	6	·	·	·	·
Cc1ccc(/C=C/C(=O)c2ccccc2O)cc1	15	17	34	27	6	·	·	·	·
COc1cccc(-c2nc(CS(=O)(=O)CC(=O)NCCc3ccc(OC)cc3OC)c(C)o2)c1	24	-5	23	18	-3	·	·	·	·
Cc1cn(C2OC(CC(=O)Oc3ccccc3)C(O)C2O)c(=O)[nH]c1=O (stereo not given)	-14	-8	-8	-1	-16	·	·	·	·
Cc1cc([N+](=O)[O-])cc(/C=N\NC(=O)C2COc3ccccc3O2)c1O (stereo not given)	14	51*	67*	45*	-16	70*	78*	69*	70*	tim10 confirm=36*
COc1ccc(NC(=O)CN(C)C(C)C(=O)NC(=O)NC2CCCCC2)cc1 (stereo not given)	17	10	8	1	1	·	·	·	·
CCOC(=O)c1sc(=NC(=O)c2ccccc2)n(C)c1C	24	63*	54*	71*	7	75*	·	·	74*	tim10 confirm=62*
COc1ccc(-c2nc3ccccc3[nH]2)cc1	-2	55*	63*	36	54	62*	57*	66*	57*
CC(NCCOc1ccccc1F)C(=O)Nc1ccc(S(N)(=O)=O)cc1 (stereo not given)	24	6	-8	3	-17	·	·	·	·
COC(=O)Nc1ccc(S(=O)(=O)N2CCCC(C(=O)N3CCC(C)CC3)C2)cc1 (stereo not given)	3	3	7	0	3	·	·	·	·
COc1ccc(-c2cn3c(C)c(C(=O)N4CCN(c5ccccc5F)CC4)sc3n2)cc1	56*	25	56*	36	10	·	·	·	67*	tim10-1 conf=55*
COc1ccc2c(=O)c(-c3cnn(-c4ccccc4)c3)c(C)oc2c1	48*	62*	46	70*	11	66*	59*	68*	·	tim10-1 conf=29;tim10 confirm=65*
COC(=O)C1=C(C)N(c2ccc(Cl)c(Cl)c2)C(=O)C1	46*	4	59*	43*	-15	·	·	·	50*	tim10-1 conf=47*;tim10 confirm=39*
C=CCN(c1ccccc1)S(=O)(=O)c1cccc(C(=O)N(CC)CC(=O)Nc2c(F)cccc2F)c1	15	19	10	4	11	·	·	·	·
COc1cccc(OC)c1C(=O)NC(=O)NNc1cc(C(F)(F)F)cc(C)n1	1	-5	5	6	13	·	·	·	·
Cc1cccc(NC(=O)c2cc3ccccc3o2)c1	-30	54*	54*	25	16	72*	59*	52*	41*
CCC1CCCCN1C(=O)CSc1nnc(-c2ccc(Cl)cc2)o1 (stereo not given)	27	38	16	5	·	·	·	·	·
O=C(Nc1ccc2oc(-c3ccccc3)nc2c1)c1ccco1	39	77*	51*	64*	36	17	·	·	79*	tim10 confirm=-3
Cc1ccccc1NC(=O)c1cccc(C(=O)Nc2ccccc2C)n1	-7	19	11	-8	-19	·	·	·	·
COc1cc(C(=O)ON=C2C3CC4CC(C3)CC2C4)cc(OC)c1OC	19	59*	50*	82*	-24	92*	40	26	60*	tim10 confirm=84*
SMILES	tim10-1 inh	NLRP3 yeast inh	tim23-1 inh	TIM10 inh	PfHsp90 set2	NALP3 confirm	Casp1 ASC ctr	NALP3 yeast rt	tim23-1 confirm	others
COc1ccc(NC(=O)C#Cc2ccccc2)cc1	-26	67*	51*	24	-11	76*	48	62*	55*
COC(=O)C1C(C(=O)OC)C1(c1ccccc1)c1ccccc1 (stereo not given)	29	-138	24	23	-4	-38	·	·	·
O=C(NC1=NCCS1)c1cc(-c2cccnc2)nc2ccccc12	18	6	15	21	-27	·	·	·	·
CCCn1ncc(C(=O)N(C)C2CCCN(Cc3ccccc3F)C2)c1C (stereo not given)	13	-2	10	1	7	·	·	·	·
Cc1ccc(CNc2nc(Cl)c(C#N)s2)cc1	16	25	0	0	-4	·	·	·	·
Brc1ccc(-n2cnc(-c3ccccc3)c2)cc1	10	52*	55*	35	-5	77*	36	51*	51*
CCCN(Cc1ccccc1)C(=S)Nc1ccc(OC(F)F)cc1	25	-3	33	24	-3	·	·	·	·
O=S1(=O)Nc2c(ccc3cccnc23)-c2ccccc21	29	70*	70*	48*	151*	86*	98*	91*	47*	tim10 confirm=57*
Cc1ccc(-c2csc(NC(=O)c3ccc(F)cc3)c2C(=O)O)cc1	81*	83*	77*	82*	34	91*	92*	38	88*	tim10-1 conf=82*;tim10 confirm=94*
Cc1ccc2cc(CN(c3ccccc3)S(=O)(=O)c3ccccc3)c(=O)[nH]c2c1	13	6	22	8	-40	·	·	·	·
O=S(=O)(c1ccc(Cl)cc1)N1CCN(c2ncnc3sccc23)CC1	-1	50*	58*	9	-30	52*	44	37	31
CCCc1nnc(NC(=O)c2nc(S(=O)(=O)Cc3cccc(C)c3)ncc2Cl)s1	23	5	6	7	4	·	·	·	·
CC(OC(=O)CNS(=O)(=O)c1ccc2ccccc2c1)C(=O)N(C)c1ccccc1 (stereo not given)	21	5	24	16	0	·	·	·	·
CC(C)C(=O)NC(c1ccco1)c1ccc2cccnc2c1O (stereo not given)	26	14	35	18	10	·	·	·	·
CN1CCCCCC1=Nc1ccc([N+](=O)[O-])cc1	7	15	10	10	5	·	·	·	·
COc1ccc(-c2csc(NC(=O)c3ccc(C(C)(C)C)cc3)c2C(=O)O)cc1	84*	87*	85*	73*	·	86*	95*	86*	90*	tim10-1 conf=83*;tim10 confirm=92*
